Screening data deposited in PubChem BioAssay by The Scripps Research Institute Molecular Screening Center.
Hits are enriched below; roughly 4.6% of the tested compounds scored in any of these assays.
hgDAF12 agonist – agonists of H. glycines DAF-12 nuclear receptor; HEK293 GAL4-hgDAF12 UAS-luciferase reporter, agonist luminescence; normalized to butyrate control; activation, % at 6.8 µM; 370,000 compounds, 1.8% hits; AID 687014;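 active means activation above a cutoff set at the mean of all screened compounds plus 3 SD, cut at about 10% in these data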;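 further: 0% = DMSO wells and 100% = sodium butyrate wells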
hcDAF-12 act – H. contortus DAF-12 activation, primary screen; HEK293 hcDAF-12 lit1-tk-luc reporter, luminescence; 0% DMSO, 100% Δ7-dafachronic acid; activation, % at 6.8 µM; 370,000 compounds, 1.4% hits;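 active means activation above the mean of all tested compounds plus 3 SD, cut at about 5.5% in these data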;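 further: 100% = response to 3 µM Δ7-dafachronic acid high control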
DAX1 inh-1 – inhibitors of DAX1 repression of SF-1 activated StAR promoter | HEK293T StAR-luciferase reporter, SF-1/DAX-1 repression relief | 370,000 compounds, 1.1% hits | AID 652010 | inhibition, % at 6.8 µM;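 active means inhibition above the mean over all tested compounds plus 3 SD, cut at about 3.6% in these data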;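 further: 0% = DAX-1 cells with DMSO and 100% = cells lacking DAX-1 with DMSO; higher inhibition means more luminescence from relief of DAX-1 repression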
Wee1 degr inh – inhibitors of human Wee1 degradation | AID 1321 | 220,000 compounds, 1.2% hits | P30291 | HeLa Luc-Wee1K328M stability, luciferase luminescence; 100% = proteasome inhibitor MG132 effect | reporter increase, % at 5 µM;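 active means activation above the mean of all tested compounds plus 3 SD, set per screening run, cut at about 8.8% in these data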;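 further: cells exposed to compound for 20 h before luminescence read; 0% = DMSO alone and 100% = MG132 at 30 µM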
DAX1 inh-2 – inhibits human nuclear receptor DAX1; P51843; HEK293 Gal4-DAX1 luciferase reporter, luminescence; inhibition, % at 6.75 µM; 340,000 compounds, 0.99% hits; AID 504766;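 active means inhibition above the mean over all tested compounds plus 3 SD, cut at about 4.2% in these data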;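 further: 0% = DAX1-transfected cells with DMSO and 100% = empty-vector control cells with DMSO; inhibition shows as a rise in luminescence from relieved DAX1 repression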
Target sequence (P51843 207-470 limits assumed): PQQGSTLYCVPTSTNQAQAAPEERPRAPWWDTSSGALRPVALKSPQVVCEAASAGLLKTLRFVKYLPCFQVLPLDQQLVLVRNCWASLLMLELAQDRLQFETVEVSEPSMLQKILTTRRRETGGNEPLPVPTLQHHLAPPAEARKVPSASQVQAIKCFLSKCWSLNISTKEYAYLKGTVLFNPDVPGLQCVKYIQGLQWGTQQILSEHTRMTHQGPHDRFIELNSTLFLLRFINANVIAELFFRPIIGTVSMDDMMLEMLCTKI
ssDAF12 agonist – S. stercoralis DAF-12 activation, primary screen; HEK293 ssDAF-12/GRIP1 lit1-tk-luc reporter, luminescence; % of 3 µM dafachronic acid response; activation, % at 6.8 µM; 370,000 compounds, 1% hits; AID 652126;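 active means activation above the mean over all tested compounds plus 3 SD, cut at about 0.9% in these data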;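 further: 0% = DMSO-only wells and 100% = 3 µM delta7-dafachronic acid wells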
Numbers without * were called inactive; · = not tested or not shown.

SMILES | hgDAF12 agonist | hcDAF-12 act | DAX1 inh-1 | Wee1 degr inh | DAX1 inh-2 | ssDAF12 agonist
CN(C(=O)c1ccc(NC(=O)C2CCCN(C(=O)OC(C)(C)C)C2)cc1)C1CCCC1 (centres undefined) | -1 | -2 | -1 | · | -1 | 0
CC(NC(=O)C1CCN(S(=O)(=O)N2CCC3(CC2)OCCO3)CC1)c1ccccc1 (centres undefined) | -1 | 0 | 0 | 11* | 1 | 1
CC(=O)c1ccc(Nc2cnn(C34CC5CC(CC(CC(=O)O)(C5)C3)C4)c(=O)c2Cl)cc1 | 2 | 1 | 0 | 1 | 5.4* | -1
CCn1c(=O)[nH]c2ccccc2c1=O | -3 | 0 | 1 | 1 | 1 | -1
CCCNC(=O)CCn1nc(-c2ccc(C)cc2)c2ccccc2c1=O | 0 | -2 | 0 | · | 0 | -1
N=c1n(CC(=O)c2ccc(Br)s2)c2ccccc2n1Cc1ccccc1 | -2 | -1 | 0 | 10* | -1 | -1
CCOC(=O)CSc1nc2cc(OCC)ccc2cc1C#N | 11* | 2 | 2 | 0 | 1 | 0
CC(C)NC(=O)N(C)C[C@H]1Oc2ccc(NC(=O)NC3CCCCC3)cc2C(=O)N([C@H](C)CO)C[C@@H]1C | 0 | 0 | 0 | · | 1 | -1
O=C(CNS(=O)(=O)c1cccs1)N1CCCCC1 | 0 | 0 | 0 | · | 0 | -1
c1ccc(-c2nnc(-c3cccc(-c4nnc(-c5ccccc5)o4)c3)o2)cc1 | · | · | · | -2 | · | ·
CC(=O)NCc1ccc(C(=O)CN2C(=O)NC3(CCCCC3C)C2=O)s1 (centres undefined) | 12* | 1 | 0 | · | 0 | -1
CCC(=O)OCOc1ccc(/C=C2/CCC(CN(C)C)C2=O)cc1 (centres undefined) | 2 | 1 | -1 | · | 0 | -1
Cc1ccc2c(c1)C(CS(=O)(=O)NCc1ccccc1)NC2 (centres undefined) | -2 | -2 | -1 | · | · | -1
COc1ccc(C2=NOC(CN3C(=O)c4ccccc4S3(=O)=O)C2)cc1 (centres undefined) | 12* | 4 | 2 | 2 | 1 | 1
O=C(Cn1nnc2ccccc21)c1cccc([N+](=O)[O-])c1 | -2 | -1 | 0 | 1 | 0 | -2
CC1(C)C=Cc2cc3ccc(=O)oc3cc2O1 | 8 | 2 | 1 | · | 6.7* | 0
O=c1c2cc(Cl)ccc2nc(-c2ccccc2)n1O | 2 | -1 | 0 | -1 | 0 | -1
CN(C)C(=O)c1cccc(-c2cnc3c(NC=O)cc(-c4ccccc4N(C)C)cn23)c1 | 0 | 0 | 1 | · | · | -1
c1ccc(N2CCN(c3nccn4ccnc34)CC2)nc1 | 10 | 5 | 4.0* | · | · | 1
COc1ccc(C(=O)CCNc2ccc(F)cc2)cc1 | 2 | 1 | 1 | 8 | 5.2* | -1
COc1ccc(-c2nc3ccccn3c2C=O)cc1 | 10 | 5.7* | 1 | 1 | -1 | 0
C(=C\c1ccccc1)/CSc1ccccn1 | 7 | 3 | 2 | 9.2* | 4.4* | -1
CSc1nc(N)c2cn[nH]c2n1 | 3 | 1 | 0 | · | 0 | 0
Cc1c(O)ccc(-c2[nH]ncc2-c2nc3ccccc3s2)c1O | -1 | -2 | -1 | -2 | -2 | -2
Cc1cccc(OCC(=O)NCC(=O)N=Nc2c(O)[nH]c3ccc([N+](=O)[O-])cc23)c1 | 3 | 3 | 0 | · | 6.1* | 0
SMILES | hgDAF12 agonist | hcDAF-12 act | DAX1 inh-1 | Wee1 degr inh | DAX1 inh-2 | ssDAF12 agonist
CN(C)S(=O)(=O)c1ccc(NC(=O)c2ccc3ncsc3c2)cc1 | · | · | · | -4 | · | ·
COc1ccc(-c2cc(=Nc3ccc(C(=O)O)cc3)c3cc(C)ccc3o2)cc1 | 13* | 5.7* | 4.1* | 4 | 1 | 1
Cc1cc(OCC(=O)NCC2CCC(C(=O)O)CC2)c2c(C)c(Cc3ccccc3)c(=O)oc2c1 (centres undefined) | -1 | -3 | 1 | · | 1 | -2
Cc1cc(C)c(C#N)c(SCc2ccccc2[N+](=O)[O-])n1 | 0 | 1 | -1 | -2 | -1 | -1
CCCC1CCC2(CC1)CCC2OC(=S)Nc1cccc(I)c1 (centres undefined) | 4 | 1 | · | · | · | -1
O=C(CN(Cc1ccc(F)cc1)C(=O)CCC(=O)Nc1nccs1)NCc1ccc(F)cc1 | -2 | -3 | 0 | · | 4.6* | -2
CCN(CC)C(=O)C(C)N(C#N)c1nc(C)cc(C)n1 (centres undefined) | 2 | 6.3* | 0 | 3 | -2 | -1
CC1=CC(=O)Nc2ccccc2S1 | 11* | 5.7* | 1 | · | 3 | 1.1*
Cc1ccc(NC(=O)Nc2ccc3c(c2)nc(C)n3C)cc1C | · | · | · | 7 | · | ·
CC(=O)Cc1nsc(Nc2ccccc2)n1 | 2 | 0 | 1 | 0 | 1 | -1
CCOc1ccccc1OCC(=O)Nc1ccc(N2CCOCC2)cc1N1CCOCC1 | 2 | -1 | 0 | · | -2 | -1
CCN(CC)S(=O)(=O)c1ccc(NC(=O)c2ccccn2)cc1 | 6 | 1 | 2 | -1 | 1 | -1
Cc1oc2c(c1C(=O)NC(Cc1c[nH]c3ccccc13)C(=O)O)CCCC2 (centres undefined) | 4 | 2 | 0 | -2 | 0 | 0
O=C(Nc1ccccc1O)c1nc(Cl)ccc1Cl | 0 | 5.9* | 0 | 0 | 2 | 2.5*
COc1ccc(OCC(=O)C2CC2)c(C#N)c1 | 2 | 2 | 0 | -1 | 7.2* | 0
NC1=NC(=O)/C(=C\c2cccnc2)S1 | 12* | -1 | 0 | -1 | -1 | -1
O=C(OCC(=O)N1CCCC1)c1ccccc1O | 3 | 3 | 1 | · | 4 | 0
COc1cccc(CN2CC(C(=O)N(C)C3CCOCC3)CCC2=O)c1 (centres undefined) | -1 | 2 | 0 | · | 1 | -1
Cn1nnnc1SCc1ccc(Cl)cc1 | 1 | -1 | 0 | 13* | 3 | -1
COc1ccc(C(=O)N[C@H](C(=O)Nc2nc3c(s2)CCCC3)C(C)C)cc1 | 5 | 1 | 0 | 10* | 0 | -1
COc1ccc(CCNC(=O)C(=O)c2cn(CC(=O)N3CCCC3)c3ccccc23)cc1 | -2 | 1 | -1 | · | 0 | -1
